PubChem BioAssay AID1085 (Emory University Molecular Libraries Screening Center, 2008)
Out of some 220,000 compounds screened, about 930 (0.42%) were called active. This excerpt belongs to a sample that is enriched for actives. Unmarked numbers belong to inactive results. No stated cut-off is given here; in the data, active means inhibition above about 50%; inactive means the rest.

Target: Glycoprotein 42 (Epstein-Barr virus (strain AG876)) (UniProt Q1HVG2)
Assay: Epstein-Barr virus gp42 inhibitors, primary screen, biochemical, uHTS, fluorescence polarization (AID 1085)
Details: Fluorescence polarization binding assay, mP read-out; hits give high values; tested at 21.74 µM

Glycoprotein 42 (Epstein-Barr virus (strain AG876)), sequence (Q1HVG2 whole entry, looked up): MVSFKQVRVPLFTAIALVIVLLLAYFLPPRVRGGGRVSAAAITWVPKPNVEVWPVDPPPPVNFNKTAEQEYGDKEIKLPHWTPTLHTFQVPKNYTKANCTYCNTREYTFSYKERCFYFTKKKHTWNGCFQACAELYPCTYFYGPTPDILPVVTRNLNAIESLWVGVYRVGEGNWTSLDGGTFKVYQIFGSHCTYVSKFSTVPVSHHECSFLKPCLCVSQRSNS

SMILES	inhibition
C=CCNc1cnn(-c2ccc(C)cc2)c(=O)c1Cl	15.2%
CCOc1cccc(=O)c2c(C)n(CC3CCCO3)c(C)c12 (stereo not given)	14.8%
COC(=O)c1sccc1NN1C(=O)c2ccccc2C1=O	-6.24%
CCO[C@@H]1OC(C(=O)N2CCOCC2)=C[C@H](C)[C@H]1CCCO	-7.59%
O=C(Nc1ccc2c(c1)OCCO2)c1ccoc1	-10.9%
CCN1CC=C2C(C#N)=C(N)C(C#N)(C#N)[C@H](c3ccoc3)[C@H]2C1	56.6% (active)
CC(C)(C)NC(=O)CSC(=Nc1ccccc1F)NC#N	4.3%
Cc1ccc(-c2cnc(NC(=O)CCC(=O)N(C)Cc3ccccc3)n2C)cc1	4.29%
O=C(Nc1cn(-c2ccccc2)nc1-c1ccccc1)c1ccccc1	-10.3%
O=C(O)COc1ccc(-c2nccc(-c3cccs3)n2)cc1	50.4% (active)
COc1cccc(C(=O)Nc2ccc(N3CCCC3)cc2)c1	-3.03%
COc1ccc(NC(=O)Nc2ccc3nsnc3c2)cc1	-9.53%
C/C(CC(=O)N1CCN(C=O)CC1)=N\NC(=O)c1ccc(Br)cc1	8.36%
c1ccc(-c2oc3ncnc(N4CCOCC4)c3c2-c2ccccc2)cc1	0.89%
Cc1cc(-c2nc(C)c(-c3nnc(SCC(=O)Nc4ccccc4)n3C)s2)no1	-5.93%
COc1ccc(Cc2n[nH]c(=S)n2NC(=O)Nc2ccc(C)cc2)cc1	-9.72%
Oc1[nH]c2ccc(Br)cc2c1N=Nc1nn[nH]n1	-11.8%
CCN(CC)S(=O)(=O)c1ccc(Cl)c(C(=O)NC(C)C(c2cccs2)N2CCCC2)c1 (stereo not given)	-7.74%
CCOC(=O)C(C)n1nc(-c2ccccc2)c2ccccc2c1=O (stereo not given)	-6.93%
Nc1[nH]c(=S)nc2nc(-c3ccccc3)c(-c3ccccc3)nc12	-1.95%
FC(F)(F)c1ccc(-n2cn[nH]c2=S)cc1	-0.1%
COc1ccc([N+](=O)[O-])cc1NC(=O)c1ccc(N(Cc2ccccc2C)S(C)(=O)=O)cc1	-6.7%
CCCCN1C(=O)CC(N2CCOCC2)C1=O (stereo not given)	-40.1%

SMILES	inhibition
Cn1c(=O)n(C)c2cc(/C=N/NC(=O)c3cccc(Br)c3)ccc21	-5.32%
FC(F)(F)Oc1ccc(-c2cn3cccnc3n2)cc1	-6.62%
CSc1cc(C)n(-c2ccccc2C)c(=S)c1C(C)=O	-23.5%
CCOc1ccc(N2CC(C(=O)N/N=C/c3sccc3C)CC2=O)cc1 (stereo not given)	-24%
Brc1ccc(-c2csc(N/N=C/c3cccnc3)n2)cc1	2.77%
COc1cc(C(CCN2CCN(c3ccccc3)CC2)c2c(OC)cc(OC)c3ccc(=O)oc23)cc(OC)c1OC (stereo not given)	-16.3%
Cc1cccc(N)c1SC1CCCCC1O (stereo not given)	-8.15%
O=C(COC(=O)/C=C/c1ccc(S(=O)(=O)N2CCCCCC2)cc1)NCc1ccccc1Cl	-7.1%
COc1ccc(-c2ccc(CNCCCN3CCOCC3)o2)cc1Cl	-7.89%
O=C(Nc1ccc([N+](=O)[O-])cc1)C1CC12CCC2 (stereo not given)	18.7%
COC(=O)C[n+]1cccc2ccccc21	128% (active)
COc1ccccc1NC(=O)CCSc1nnc(-c2ccc(O)cc2)o1	16.2%
O=C(Nc1ccc2sc3ccccc3c(=O)c2c1)c1ccccc1Cl	-5.22%
CC(=O)NC(NC(=S)Nc1c(C)n(C)n(-c2ccccc2)c1=O)C(Cl)(Cl)Cl (stereo not given)	-9.48%
Cc1c(-c2cccc(Cl)c2)nc2ccccc2c1C(=O)OCC(=O)N(C)C1CCS(=O)(=O)C1 (stereo not given)	27.8%
Nc1ccc2nc3c(=O)[nH]c(=S)[nH]c3nc2c1	158% (active)
C/C(=N/NC(=O)CN1CCN(S(=O)(=O)c2ccc(Br)cc2)CC1)c1ccncc1	-10.4%
COc1ccc(NC(=O)Cn2c(=O)n(Cc3ccco3)c(=O)c3ccccc32)cc1	-3.89%
CCO[C@H]1OC(C(=O)N2CCOCC2)=C[C@@H](c2ccc3c(c2)OCO3)[C@@H]1CCCO	-9.61%
CC(=O)Nc1ccc(NS(=O)(=O)c2cc(C)sc2C)cc1	15.2%
Cc1cs/c(=N\N=C\c2ccc(O)cc2)n1Cc1ccco1	8.07%
CCOC(=O)N1CCN(Cc2nc(Cc3cccc(C(F)(F)F)c3)no2)CC1	5.02%
COC(=O)Cc1nc2ccccc2[nH]1	-12.7%

SMILES	inhibition
Cn1cnc([N+](=O)[O-])c1Sc1ccccc1	-26%
Cc1cccc(N=Nc2c(C)[nH]n(-c3ccccc3)c2=O)c1	4.36%
CCOc1ccc(/C=C(/NC(=O)c2ccccc2)C(=O)NCCC(=O)O)cc1	8.99%
CCCCCCCCc1c(O)nc(-n2[nH]c(C)c(CCO)c2=O)[nH]c1=O	-21.7%
O=C(N/N=C/c1ccc(Cl)cc1)c1nc2ccc([N+](=O)[O-])cc2c(=O)[nH]1	78.6% (active)
CC(C)OC(=O)CN1C(=O)C(=O)c2ccccc21	-5.73%
CN(C(=O)COC(=O)c1cc(-c2ccco2)nc2ccccc12)C1CCS(=O)(=O)C1 (stereo not given)	95.4% (active)
O=C(Cc1cccs1)Nc1nnc(C2CC2)s1	-0.17%
Cc1ccc(S(=O)(=O)C(C#N)c2nc3ccccc3nc2N2CCCC2)cc1C (stereo not given)	69.2% (active)
CC1=CC(=C(C#N)c2nc3ccccc3s2)C=C(C)N1c1ccc(F)cc1F	176% (active)
NC(=O)c1sc2nc3c(c(-c4ccccc4)c2c1N)CCC3	68.4% (active)
COC(=O)CCCC1=CC2=CC(=O)C(C)(OC(=O)c3cccs3)C(=O)C2=CN1CC(C)C (stereo not given)	2.99%
O=C(Nc1ccc(Cl)cc1)C1c2cccc[n+]2CC(=O)N1Cc1ccc2c(c1)OCO2 (stereo not given)	-27%
O=c1c2cc3c(=O)n(CC4CCCO4)c(=O)c3cc2c(=O)n1CC1CCCO1 (stereo not given)	-9.61%
COC(=O)C1=C(C)Nc2ncnn2C1c1ccco1 (stereo not given)	6.95%
CC(=O)NNC1=Nc2ccccc2N(C)C(C)C1 (stereo not given)	-1.65%
N#C/C(=C\C1=C(N2CCOCC2)C(=C\c2ccccc2)/CC1)C(=O)Nc1ccccc1F	154% (active)
COc1ccc(NC(=O)COc2ccc(C(=O)OCC(=O)N(C)C3CCS(=O)(=O)C3)cc2OC)cc1 (stereo not given)	-11.6%
Cc1no[n+]([O-])c1COc1ccccc1/C=C1\NC(=S)NC1=O	-22.4%
O=C(NCCN1C(=O)S/C(=C\c2cccnc2)C1=O)c1ccc(S(=O)(=O)N2CCCC2)cc1	-22.6%
CCOc1ccc2nc(NCCNS(=O)(=O)c3ccccc3)c(C#N)cc2c1	-8.9%
CN(C)c1ccc(Nc2c3c4c(cccc4n(C)c2=O)C(=O)c2ccccc2-3)cc1	51.7% (active)
Cc1cc(SCC(=O)NCCN2C(=O)CSC2=O)nc2ccccc12	-6.4%

SMILES	inhibition
C[C@@H](NC(=O)OC(C)(C)C)c1nnc(S(=O)(=O)Cc2ccccc2)o1	0.97%
CC(C)CNC(=O)COC(=O)c1ccccc1OCC(=O)Nc1ccc(Br)cc1	-2.14%
CCCNc1c(N)c(=O)c1=O	2.64%
COC(=O)CSc1nccc(-c2cccs2)n1	-13.3%
COC(=O)Cn1nc(-c2ccccc2)c2cc(Cl)ccc21	-7.25%
O=C(C1=C(O)C(=O)N(Cc2ccccc2)C1c1ccco1)c1ccco1 (stereo not given)	-8.71%
COc1ccc(C2C=C(c3ccc(Br)cc3)Nc3nc(NS(C)(=O)=O)nn32)cc1 (stereo not given)	80.6% (active)
CSc1ccccc1NC(=O)CN(C)CC(=O)Nc1cccc(Br)c1	-0.02%
Oc1c(Cl)cc(Cl)c(Cl)c1Cc1c(O)c(Cl)cc(Cl)c1Cl	59.7% (active)
CC(=O)c1ccc(-c2ccc(Cn3c(C)nc4cc(N)c(C)nc43)cc2)cc1	2.98%
CCOC(=O)C1=C(N)N(c2ccc(C)cc2)C2=C(C(=O)CCC2)C1c1cccs1 (stereo not given)	-16.1%
CCOC(=O)CC1C(=O)NCCN1c1nc2c(C)cccn2c(=O)c1/C=C1\SC(=S)N(C(C)CC)C1=O (stereo not given)	-14.8%
O=C(COc1ccc(-c2ccccc2)cc1)NN=C1CCCC1	-13.3%
CC(=O)Nc1ccc(NC(=O)c2sc3nc4c(c(-c5ccc(C)cc5)c3c2N)CCC4)cc1	-13.2%
Cc1c(C(=O)N2CCCc3ccccc32)sc2nc(-c3ccccc3)cn12	-4.31%
CCOCCCNC(=S)N1CCC(NC(=O)C2CCCCC2)CC1	-2.69%
CCOCCCN(C(=O)Cn1nnc(-c2ccc(OC)c(OC)c2)n1)C(CC)C(=O)NC1CCCC1 (stereo not given)	2.09%
O=C(Nc1nnc(Cc2ccccc2)s1)c1cnccn1	58.2% (active)
Cc1cnc(C(=O)OCC(=O)NCCCc2ccccc2)cn1	-8.79%
COc1ccc(OCC(=O)NN2Cc3ccccc3C2=N)cc1	-18.4%
Clc1cccc(CN2COc3c(cc(Cl)c4cccnc34)C2)c1	1.66%
